Measurements: PubChem BioAssay (EPA / NIEHS)
Calls of active or inactive are those of the source. Rule for the calls: active = hit-call score of the fitted dose curve at least 0.9, where 1 is the maximum; inactive = score below 0.9.

Test: ATG_NRF2_ARE_CIS: Attagene CIS-FACTORIAL HepG2 Assay for human Nuclear Factor Erythroid 2 Related Factor 2 (NFR2) response to Antioxidant Response Elements (ARE) (AID 2282992)
Conditions: HepG2 Attagene ARE/NRF2 reporter, transcription factor activity; actives raise or lower the signal
Experimental: ATG_CIS is a cell-based, multiplexed-readout assay that uses HepG2, a human liver cell line, with measurements taken at 24 hours after chemical dosing in a 24-well plate.ATG_NRF2_ARE_CIS is one of 52 assay component(s) measured or calculated from the ATG_CIS assay. It is designed to make measurements of mRNA induction, a form of inducible reporter, as detected with fluorescence intensity signals by Reverse transcription polymerase chain reaction (RT-PCR) and Capillary electrophoresis technology.Data from the assay component ATG_NRF2_ARE_CIS was analyzed into 1 assay endpoint. This assay endpoint, ATG_NRF2_ARE_CIS, was analyzed with bidirectional fitting relative to DMSO as the negative control and baseline of activity. Using a type of inducible reporter, measures of mRNA for gain or loss-of-signal activity can be used to understand the reporter gene at the transcription factor-level as they relate to the gene NFE2L2. Furthermore, this assay endpoint can be referred to as a primary readout, because this assay has produced multiple assay endpoints where this one serves a reporter gene function. To generalize the intended target to other relatable targets, this assay endpoint is annotated to the dna binding intended target family, where the subfamily is basic leucine zipper.
Human liver HepG2 cells are transiently transfected with multiple reporter transcription units (MRTUs) in 6-well plates using FuGene 6 reagent (Roche; 3 ml FuGene/1 mg DNA). The MRTU constructs are regulated by a cis-regulating element (promoter). […] A major difference between the CIS and TRANS system is that in CIS activities of endogenous TFs are measured, whereas the TRANS assay evaluates changes in activities of exogenous, chimeric NR-Gal4 proteins. […] At the end of 24 hour incubation, total RNA was isolated using TriZol reagent (Invitrogen). The isolated RNA is then reverse-transcribed using oligo(dT) primer and Mo-MLV reverse transcriptase (Invitrogen) with DNAse I (Ambion) treatment for 30 min. The one-tenth of the produced cDNA was amplified by PCR using Taq DNA polymerase (Invitrogen) and two reporter sequence-specific primers. The PCR products were fluorescently labeled by primer extension with 6-arboxyfluorescein (6-FAM) 5'-labeled reporter sequence-specific primer (2 min at 95 C, 20 s at 68 C and 10 min at 72 C) and these products were digested with 5U of HpaI (New England Biolabs) for 2h at 37 C. The fragments were purified using Qiaquick PCR columns (Qiagen), analyzed on an ABI 3130xL genetic analyzer (Applied Biosystems) with peak positions identified by using a set of X-rhodamine (ROX)-labeled MapMarker1000 molecular weight standards (BioVentures). The raw capillary electrophoresis data was processed using Attagraph software (Attagene).

Which outcome does the source give for `O=P(O)(Oc1ccccc1)Oc1ccccc1` here?
The outcome was “inactive”.

For `CCCCOC(=O)CCC(=O)OCCCC`, which outcome is on record?
Its outcome is “inactive”.

For `CC(C)(c1cc(Cl)c(O)c(Cl)c1)c1cc(Cl)c(O)c(Cl)c1`, which outcome is on record?
Its outcome is “inactive”.

For `CCCCCCC1CCOC1=O` (stereo not given), which outcome is on record?
Its outcome is “inactive”.

For `O=C(NCNC(=O)NC1C(=O)NC(=O)N1CO)NC1C(=O)NC(=O)N1CO` (stereo not given), which outcome is on record?
Its outcome is “inactive”.

With `CC(C)(C)C(=O)CCl` as the compound, how does the AC50 read?
Its AC50 is 21.6 µM (active).

Which AC50 does the source give for `C=CC(=O)OCCO` here?
Its AC50 is 47.6 µM (active).

With `CCC(C)(C)O` as the compound, how does the outcome read?
Its outcome is “inactive”.

Which outcome does the source give for `CCOC(=O)C1OC1(C)c1ccccc1` (stereo not given) here?
The outcome was “inactive”.

With `N#CCNCC#N` as the compound, how does the outcome read?
Its outcome is “inactive”.

For `[Cl][Sb]([Cl])[Cl]`, which AC50 is on record?
The AC50 was 1.72 µM (active).

With `CC(C)(O)C#N` as the compound, how does the outcome read?
Its outcome is “inactive”.

Which AC50 does the source give for `CC(=O)c1cc2c(cc1C)C(C)(C)C(C)CC2(C)C` (stereo not given) here?
Its AC50 is 26.7 µM (active).

For `C[N+](C)=CCl`, which outcome is on record?
The outcome was “inactive”.

For `CCOP(O)OCC`, which outcome is on record?
Its outcome is “inactive”.

Which outcome does the source give for `CC1CCC(=O)O1` (stereo not given) here?
The outcome was “inactive”.

With `BrCBr` as the compound, how does the outcome read?
Its outcome is “inactive”.

For `COC(=O)COc1ccc(Cl)cc1Cl`, which outcome is on record?
Its outcome is “inactive”.

For `CC(=O)/C=C/c1ccccc1`, which AC50 is on record?
Its AC50 is 33 µM (active).

Which outcome does the source give for `CCCOC(=O)c1ccccc1C(=O)OCCC` here?
Its outcome is “inactive”.

For `C=COCCCl`, which outcome is on record?
The outcome was “inactive”.

For `CCc1cccc(C)c1N(C(=O)CCl)[C@@H](C)COC`, which AC50 is on record?
Its AC50 is 7.39 µM (active).

Which outcome does the source give for `CC(C)[C@@H](C(=O)O[C@@H](C#N)c1cccc(Oc2ccccc2)c1)c1ccc(Cl)cc1` here?
Its outcome is “inactive”.

For `Cc1ccc(N(SC(F)(Cl)Cl)S(=O)(=O)N(C)C)cc1`, which AC50 is on record?
The AC50 was 13.9 µM (active).

Which AC50 does the source give for `CC(Cc1ccc(C(C)(C)C)cc1)CN1C[C@@H](C)O[C@@H](C)C1` (stereo not given in full) here?
Its AC50 is 35.9 µM (active).

Which AC50 does the source give for `COC(C)(C)CCC[C@H](C)C/C=C/C(C)=C/C(=O)OC(C)C` here?
The AC50 was 52.8 µM (active).

For `CC(C)CCCCCCCOC(=O)c1ccccc1C(=O)OCCCCCCCC(C)C`, which outcome is on record?
Its outcome is “inactive”.

With `C[N+](C)(C)CC(=O)[O-]` as the compound, how does the outcome read?
Its outcome is “inactive”.

Which outcome does the source give for `ClC1=C(Cl)[C@]2(Cl)[C@@H]3[C@@H](Cl)[C@H](Cl)C[C@@H]3[C@@]1(Cl)C2(Cl)Cl` here?
Its outcome is “inactive”.

With `CCC1CCC(=O)O1` (stereo not given) as the compound, how does the outcome read?
Its outcome is “inactive”.

With `CCCCCCCCCCCC#N` as the compound, how does the AC50 read?
Its AC50 is 73.4 µM (active).

For `O=C1C=CC(=O)C=C1`, which AC50 is on record?
Its AC50 is 57.4 µM (active).

With `N#Cc1cccc(C#N)c1` as the compound, how does the outcome read?
Its outcome is “inactive”.

For `Cc1ncc(C[n+]2csc(CCO)c2C)c(N)n1`, which outcome is on record?
Its outcome is “inactive”.

Which AC50 does the source give for `CC(C)(C)C(O)C(Oc1ccc(-c2ccccc2)cc1)n1cncn1` (stereo not given) here?
Its AC50 is 41.6 µM (active).

For `C=CCc1ccc(OC(=O)Cc2ccccc2)c(OC)c1`, which AC50 is on record?
Its AC50 is 11 µM (active).

With `CCCCCc1cc(O)cc(O)c1` as the compound, how does the AC50 read?
The AC50 was 43.5 µM (active).

With `COCC(=O)N(c1c(C)cccc1C)N1CCOC1=O` as the compound, how does the outcome read?
Its outcome is “inactive”.

For `[CH3][Sn]([Cl])([Cl])[Cl]`, which AC50 is on record?
The AC50 was 57.6 µM (active).

With `Cl/C=C\CCl` as the compound, how does the outcome read?
Its outcome is “inactive”.
